Laboratory results as given in PubChem BioAssay (Tox21).
Records with an inconclusive call do not appear. A number with no mark means an inactive call. The source made the active and inactive calls. Calls come from the whole dose curve; as a rule, active = well fitted cell-killing curve with a large enough effect in the repeat runs; inconclusive = weak or mixed curves, or effect the other way; inactive = flat fitted curve, though single readings scatter.

Assay: qHTS assay to identify small molecule antagonists of the androgen receptor (AR) signaling pathway using the MDA cell line in the presence of 0.5 nM R1881 - cell viability counter screen (AID 1259242); note: nearly all actives have a fitted effect of over 45% in size
Conditions: MDA-kb2 viability, CellTiter-Fluor protease fluorescence, 16 h; series mostly up to 92.4 µM; viability change, negative = cytotoxic: at the top concentration
Excerpt: U.S. Tox21 Program National Center for Advancing Translational Sciences [NCATS] NIH Chemical Genomics Center [NCGC] U.S. Environmental Protection Agency [EPA] National Institutes of Environmental Health Sciences [NIEHS] National Toxicology Program [NTP] U.S. Food and Drug Administration [FDA] Tox21 Assay Overview: Androgen receptor (AR) is an important member of the nuclear receptor family. Its signaling plays a critical role in AR-dependent prostate cancer and other androgen related diseases. Considerable attention has been given in the past decades to develop methods to study and screen for the environmental chemicals that have the potential to interfere with metabolic homeostasis, reproduction, developmental and behavioral functions. Therefore AR binding assay for screening androgen antagonists can be used to identify potential endocrine disruptors. MDA-kb2 cells (from ATCC, deposited by Wilson et al.) were used to screen for AR inhibitors against Tox21 compound libraries. These cells are human breast carcinoma cells that were stably transfected with a luciferase reporter gene under control of the MMTV promoter that contains response elements for both androgen receptor (AR) and glucocorticoid receptor (GR). The current screening for identification of AR inhibitors against Tox21 libraries used lower concentration of (0.5 nM) R1881 as a stimulator. The cytotoxicity of the Tox21 compound libraries against MDA-kb2 cell line was tested by measuring live-cell protease activity using CellTiter-Fluor assay in the same wells.
Tox21 Assay Protocol Summary: MDA-kb2 cells (cells cultured without CO2) were dispensed at 3,000 cells/well in 4 uL of culture medium into white wall/solid-bottom 1536-well plates (Corning Life Sciences, Corning, NY) using a Multidrop Combi (ThermoFisher Scientific, Waltham, MA) dispenser. After the assay plates were incubated at a 37C and 0% CO2 for 5 hr, 23 nL of compounds dissolved in DMSO, positive controls or DMSO only was transferred to the assay plate by a Pintool station (Kalypsys, San Diego, CA). The transfer of compounds was followed by the addition of 1 uL of 0.5 nM (final concentration) agonist (R1881)/culture medium using a Flying Reagent Dispenser (FRD, Aurora Discovery, San Diego, CA). The plates were incubated at 37C and 0% CO2 for 16 hr. For cytotoxicity assay, 1 uL of CellTiter-Fluor reagent (Promega Corporation, Madison, WI) was added to each well using the FRD and after 30 min incubation at 37C and 0% CO2, The fluorescence intensity was measured using ViewLux plate reader (PerkinElmer, Shelton, CT).
% is set by controls: 0 for no effect and ±100 for the full control effect; potency is the fitted concentration of half-maximal effect.

Row | Compound | viability change, negative = cytotoxic | Potency
1 | COc1cc(C(=O)NS(=O)(=O)c2ccccc2C)ccc1Cc1cn(C)c2ccc(NC(=O)OC3CCCC3)cc12 | -6.4% [at 42.5 µM] | 
2 | Cc1ccc(CCn2c3c(c4cc(Cl)ccc42)CN(C)CC3)cn1 | 4.99% [at 42.5 µM] | 
3 | NC(=O)C(=O)N/N=C/c1ccc([N+](=O)[O-])o1 | -8.41% [at 42.5 µM] | 
4 | Cc1cnccn1 | -0.0089% | 
5 | S=C(SSSSSSC(=S)N1CCCCC1)N1CCCCC1 | -10.8% [at 19 µM] | 
6 | C=C(c1ccc(C(=O)O)cc1)c1cc2c(cc1C)C(C)(C)CCC2(C)C | -5.48% [at 42.5 µM] | 
7 | Clc1nc2ccccc2s1 | 2.51% | 
8 | O=C1C=CC(=O)N1c1ccccc1 |  | 61.1 µM (active)
9 | Cc1cn[nH]c1 | 4.12% [at 42.5 µM] | 
10 | CCCCCCCC/C=C\CCCCCCCC(=O)NCc1ccc(O)c(OC)c1 | -5.85% [at 42.5 µM] | 
11 | c1ccc(Nc2cccc3ccccc23)cc1 |  | inactive
12 | C=CC(=C)CC/C=C(\C)CCC=C(C)C | 2.29% [at 19 µM] | 
13 | Cc1cc(C)c(C=O)c(C)c1 | 0.645% | 
14 | OCCCS | -0.0266% | 
15 | CC1(C)COCN1 | -0.129% | 
16 | COc1ccc2sc(C(=O)Nc3nnn[nH]3)c(OC(C)C)c2c1 | -18.2% | 
17 | NC(=O)c1nc(-c2cccc(-c3cc(F)ccc3OCC(F)(F)C(F)(F)F)c2)n[nH]1 | -20.4% | 
18 | O=C(c1ccccc1)c1cc(Cl)ccc1O | -1.5% | 
19 | CC(C)(C)c1cc(/C=C2\SC(=N)NC2=O)cc(C(C)(C)C)c1O | -22.2% | 
20 | CN1[C@@H]2CC[C@@H]1CC(OC(=O)C(CO)c1ccccc1)C2 (stereo not given in full) | -1.28% [at 42.5 µM] | 

Row | Compound | viability change, negative = cytotoxic | Potency
21 | COc1ccccc1C=O | 1.16% | 
22 | Clc1cccnc1 | -0.886% | 
23 | CCCCCCC(C)OC(=O)COc1nc(F)c(Cl)c(N)c1Cl (stereo not given) | -2.04% | 
24 | Clc1ccc(C(Cn2ccnc2)OCc2c(Cl)cccc2Cl)c(Cl)c1 (stereo not given) | -0.582% [at 42.5 µM] | 
25 | O=C=NCc1cccc(CN=C=O)c1 | -0.671% [at 19 µM] | 
26 | C#CC(O)CCC (stereo not given) | 1.83% | 
27 | CC1=CCC(=O)O1 | -1.54% | 
28 | CC(C)c1ccc(O)c(C(C)C)c1 | -6.45% | 
29 | CCCCOCC | 0.359% | 
30 | Oc1ccc(-c2ccc(O)cc2)cc1 | 2.72% | 
31 | NCCCCCCNCCCCCCN | -2.8% | 
32 | CCOCOCC | 0.811% | 
33 | COCC(=O)O[C@]1(CCN(C)CCCc2nc3ccccc3[nH]2)CCc2cc(F)ccc2[C@@H]1C(C)C |  | 21.1 µM (active)
34 | CCc1ccc(C)nc1 | 4.88% | 
35 | CC(C)CCOCCC(C)C | 0.472% | 
36 | CSc1c(Cl)c(Cl)c(Cl)c(Cl)c1Cl | 3.06% | 
37 | CCCCCCS | -0.679% | 
38 | OCCCc1cccnc1 | 3.48% | 
39 | CC(=O)c1ccccc1N | -1.28% | 
40 | C=CC(=O)OCCC#N | -1.66% | 
